Results reported in PubChem BioAssay.
Active and inactive are the calls of the source.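 Rule for the calls: active = viability loss from added drug above about 55%, and viability with drug at most 40%, in both replicates (limit read from the data, passing the limit was not always enough); inconclusive = both conditions met in only one replicate; inactive = neither replicate meets both conditions.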

Assay: MRP1 drug-resistance reversers in H69AR cells – cell-based, doxorubicin co-treatment, pilot screen (AID 601)
Details: H69AR cells + 2 uM doxorubicin, CellTiter-Glo, 72 h; at 10 µM; stronger effect = higher value

SMILES | differential viability (reversal)
COC(=O)c1ccccc1NC(=O)CSc1nc2c(c(=O)n(C)c(=O)n2C)n1C | 3.48% (inactive)
O=c1oc2ccccc2c2c1ncn2-c1ccccc1 | -8.58% (inactive)
COc1ccc(C2CC(c3ccccc3)Nc3nc(NC(=O)c4cccs4)nn32)cc1 (centres undefined) | 4.87% (inactive)
COC(=O)c1cccc(S(=O)(=O)N2CCN(c3nc4ccccc4s3)CC2)c1 | 8.71% (inactive)
COC(=O)CCSCc1cn2cc(Cl)ccc2n1 | 1.26% (inactive)
O=C(c1ccco1)N1CCN(S(=O)(=O)c2ccc(C3CCCCC3)cc2)CC1 | 0.505% (inactive)
COc1cccc(C(=O)CN2CCC(NC(=O)NC3CCCCC3)CC2)c1 | 6.55% (inactive)
CSCCC(NC(=O)c1occc1C)C(=O)O (centres undefined) | 12.8% (inactive)
Cc1cccc(N2CCN(Cc3c(C)n(C)n(-c4ccccc4)c3=O)CC2)c1C | 0.085% (inactive)
CCOc1cc(C2C(C(=O)OC(C)C)=C(C)N=C3SCCC(=O)N32)ccc1OC(C)=O (centres undefined) | 3.33% (inactive)
O=C(Cc1cccs1)Nc1ccccc1C(=O)O | 5.91% (inactive)
O=C(NCCN1CCOCC1)c1csc2c1CCCC2 | 16.4% (inactive)
O=C(CSc1nc2ccccc2s1)N1CCOCC1 | -6.72% (inactive)
CC1C(O)=C(c2nc3ccccc3[nH]2)C(=N)N1c1ccccc1 (centres undefined) | -39% (inactive)
Cc1oc(-c2ccccc2F)nc1CS(=O)(=O)CC(=O)N1CCN(Cc2ccccc2)CC1 | -1.19% (inactive)
CSCSC1=C(C#N)C(c2ccc(Cl)cc2)C(C(C)=O)=C(C)N1 (centres undefined) | -5.35% (inactive)
Cc1ccc2c(c1)CCCN2C(=O)Nc1ccc2c(c1)OCO2 | 0.28% (inactive)
COc1cccc(N2CCN(CC(=O)Nc3nnc(-c4ccccc4)s3)CC2)c1 | -19.7% (inactive)
CCOC(=O)C1=C(C)NC(SC(C)=O)=NC1c1ccc(OC(C)=O)c(OC)c1 (centres undefined) | -9.22% (inactive)
C/C=C(\C)c1nnc(NC(=O)C(C)C)s1 | 9.51% (inactive)
Cc1cc(C(=O)CSCc2nnc3n(CCC(C)C)c(=O)c4ccccc4n23)c(C)n1C | 0.59% (inactive)
COc1cccc(C(=O)NCc2nnc(SCC(=O)Nc3nccs3)n2-c2ccccc2)c1 | -3.27% (inactive)
O=C(OCC(=O)N1CCc2ccccc21)C1=COCCO1 | 18.2% (inactive)
COc1cccc(Nc2cc(C)nc3ccccc23)c1 | -1.05% (inactive)

Same assay, conditions: H69AR cells + 2 uM doxorubicin, CellTiter-Glo, 72 h; measured here: viability with 2 uM doxorubicin; at 10 µM; stronger effect = lower value

SMILES | viability
Cn1c(=O)[nH]c(=O)c2[nH]c(NCCCN3CCOCC3)nc21 | 85%
COc1ccc(CN(Cc2nc3ccccc3c(=O)[nH]2)C(=O)NC2CCCCC2)cc1 | 89.4%
O=C(Nc1ccncc1)c1cncc(Br)c1 | 96.4%
COc1ccc(C(=O)Nc2ccc(C)cn2)c(OC)c1 | 74.2%
C/C(=N\O)C(C)/[N+]([O-])=C/c1nc(C)c(C)n1O (centres undefined) | 102%
CCC(C)(C)NC(=O)C(c1ccco1)N(C(=O)Cn1nnc2ccccc21)c1ccc2c(c1)OCO2 (centres undefined) | 85.9%
COc1ccc(OC)c(S(=O)(=O)N2c3ccccc3CC2C)c1 (centres undefined) | 101%
O=C(COc1ccccc1)Nc1ccc(-c2nnc(-c3ccco3)o2)cc1 | 86.8%
Cc1ccc(-c2noc(CCC(=O)NCC3CCN(Cc4cccc(C)c4)CC3)n2)cc1 | 95.6%
CCOc1cc(C(=O)N2CCN=C2SC)cc(OCC)c1OCC | 95.2%
COc1ccc(-n2c(=O)c3c4c(sc3n3c(C)nnc23)CCCC4)cc1 | 80.9%
COc1ccc(CCNC(=O)c2cc(-c3cc(C)c(C)cc3O)n[nH]2)cc1OC | 75.5%
CCC(Oc1ccc2ccccc2c1)C(=O)O (centres undefined) | 81.6%
O=C(O)C1CC=CCC1C(=O)Nc1cc(Cl)ccc1Cl (centres undefined) | 84.7%
O=C(c1cnn2c(C(F)F)cc(C3CC3)nc12)N1CCOCC1 | 93.5%
O=C(CSCCSCC(=O)c1ccco1)c1ccco1 | 90%
COC(=O)c1ccccc1NC(=O)CSc1nc2c(c(=O)n(C)c(=O)n2C)n1C | 93.5%
O=c1oc2ccccc2c2c1ncn2-c1ccccc1 | 97.7%
COc1ccc(C2CC(c3ccccc3)Nc3nc(NC(=O)c4cccs4)nn32)cc1 (centres undefined) | 83.4%
COC(=O)c1cccc(S(=O)(=O)N2CCN(c3nc4ccccc4s3)CC2)c1 | 72.3%

SMILES | viability
COC(=O)CCSCc1cn2cc(Cl)ccc2n1 | 98.2%
O=C(c1ccco1)N1CCN(S(=O)(=O)c2ccc(C3CCCCC3)cc2)CC1 | 85.1%
COc1cccc(C(=O)CN2CCC(NC(=O)NC3CCCCC3)CC2)c1 | 91.5%
CSCCC(NC(=O)c1occc1C)C(=O)O (centres undefined) | 89.8%
Cc1cccc(N2CCN(Cc3c(C)n(C)n(-c4ccccc4)c3=O)CC2)c1C | 83.8%
CCOc1cc(C2C(C(=O)OC(C)C)=C(C)N=C3SCCC(=O)N32)ccc1OC(C)=O (centres undefined) | 89.9%
O=C(Cc1cccs1)Nc1ccccc1C(=O)O | 97.2%
O=C(NCCN1CCOCC1)c1csc2c1CCCC2 | 86%
O=C(CSc1nc2ccccc2s1)N1CCOCC1 | 97.1%
CC1C(O)=C(c2nc3ccccc3[nH]2)C(=N)N1c1ccccc1 (centres undefined) | 55%
Cc1oc(-c2ccccc2F)nc1CS(=O)(=O)CC(=O)N1CCN(Cc2ccccc2)CC1 | 91.4%
CSCSC1=C(C#N)C(c2ccc(Cl)cc2)C(C(C)=O)=C(C)N1 (centres undefined) | 80.6%
Cc1ccc2c(c1)CCCN2C(=O)Nc1ccc2c(c1)OCO2 | 89.2%
COc1cccc(N2CCN(CC(=O)Nc3nnc(-c4ccccc4)s3)CC2)c1 | 103%
CCOC(=O)C1=C(C)NC(SC(C)=O)=NC1c1ccc(OC(C)=O)c(OC)c1 (centres undefined) | 94.5%
C/C=C(\C)c1nnc(NC(=O)C(C)C)s1 | 89.2%
Cc1cc(C(=O)CSCc2nnc3n(CCC(C)C)c(=O)c4ccccc4n23)c(C)n1C | 66.8%
COc1cccc(C(=O)NCc2nnc(SCC(=O)Nc3nccs3)n2-c2ccccc2)c1 | 101%
O=C(OCC(=O)N1CCc2ccccc21)C1=COCCO1 | 67.9%
COc1cccc(Nc2cc(C)nc3ccccc23)c1 | 75.4%
